Broadly, the AC50 is the concentration giving half of the maximal activity seen.

This passage reports AC50 and outcome results from PubChem BioAssay (EPA / NIEHS).

Calls of active or inactive are those of the source. The calls were made as follows: active = hit-call score of the fitted dose curve at least 0.9, where 1 is the maximum; inactive = score below 0.9.

Assay [1] in a line: BSK_3C_TissueFactor: BioMAP Diversity Plus: 3C Assay for Tissue Factor Biomarker Activity (AID 2282997). To be noted: BioMAP 3C HUVEC, tissue factor biomarker readout; actives raise or lower the signal. A digest of the protocol: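 Dosing of human umbilical vein endothelial cells preceded a 24 h incubation. Tissue Factor was then read by ELISA, with increases and decreases both scored relative to DMSO controls.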

Assay [2] is described as follows: BSK_3C_uPAR: BioMAP Diversity Plus: 3C Assay for Urokinase-type plasminogen activator receptor (uPAR) Biomarker Activity (AID 2282998). The note with it: BioMAP 3C HUVEC, uPAR biomarker ELISA; actives raise or lower the signal. Put shortly:
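Dose primary human umbilical vein endothelial cells, incubate 24 h, measure cell-surface uPAR by ELISA, then fit the signal in both directions against the DMSO negative control.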
A general note: In an ELISA, binding on a coated surface is turned into a signal by an enzyme label.

Assay [3] in a line: BSK_3C_VCAM1: BioMAP Diversity Plus: 3C Assay for Vascular cell adhesion molecule 1 (VCAM1) Biomarker Activity (AID 2282999). To be noted: BioMAP 3C HUVEC, VCAM1 ELISA, cytokine-stimulated; actives raise or lower the signal. A digest of the protocol: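 Endothelial cells from human umbilical vein are treated with test chemical. At 24 h, VCAM-1 is measured by ELISA, and responses in either direction are fitted relative to DMSO.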

Assay [4] in a line: BSK_4H_Eotaxin3: BioMAP Diversity Plus: 4H Assay for Eotaxin 3 Biomarker Activity (AID 2283000).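 As to outcome: CCL26 protein level quantified by ELISA in parallel with SRB cytotoxicity check.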 The note with it: primary human endothelial cells (HUVEC); actives raise or lower the signal. A digest of the protocol:
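Human umbilical vein endothelial cells (BSK_4H system) dosed with test chemical; Eotaxin-3 (CCL26) measured by ELISA 24 h after dosing. Bidirectional curve fitting relative to DMSO negative control as baseline.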

Read-out in assay [5]: Intercellular Adhesion Molecule 1 (ICAM1), ICAM1 (gene 3383)
The assay is described as follows: BSK_3C_ICAM1: BioMAP Diversity Plus: 3C Assay for Intercellular Adhesion Molecule 1 (ICAM1) Biomarker Activity (AID 2283003). The note with it: primary human endothelial cells (HUVEC); actives raise or lower the signal. A digest of the protocol: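 HUVEC primary cells stimulated under 3C conditions; ICAM1 measured by ELISA 24 h after compound dosing. Curves fitted bidirectionally against the DMSO baseline. Overt cytotoxicity checked by SRB staining of parallel cultures.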

Read-out in assay [6]: E-selectin (Homo sapiens) (UniProt P16581)
The assay is described as follows: BSK_3C_Eselectin: BioMAP Diversity Plus: 3C Assay for Eselectin Biomarker Activity (AID 2283015). To be noted: primary human endothelial cells (HUVEC); actives raise or lower the signal. A digest of the protocol:
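E-selectin ELISA readout, fitted bidirectionally relative to DMSO, taken 24 h post-dosing in HUVEC cultures of the 3C system. Overt cytotoxicity tracked with sulforhodamine B staining of parallel wells.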

Read-out in assay [7]: Interleukin-1 alpha (IL1a), IL1A (gene 3552)
The assay is described as follows: BSK_BE3C_IL1a: BioMAP Diversity Plus: BE3C Assay for Interleukin-1 alpha (IL1a) Biomarker Activity (AID 2283016). To be noted: primary human bronchial epithelial cells; actives raise or lower the signal. A digest of the protocol:
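Human primary bronchial epithelial cells, 24 h chemical exposure; IL-1a quantified by ELISA, fitted bidirectionally against DMSO. Cytotoxicity assessed in parallel by SRB total-protein staining at the time of measurement.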

Read-out in assay [8]: Monocyte Chemoattractant Protein-1 (MCP1), CCL2 (gene 6347)
As to the kind of experiment: BSK_3C_MCP1: BioMAP Diversity Plus: 3C Assay for Monocyte Chemoattractant Protein-1 (MCP1) Biomarker Activity (AID 2283017). To be noted: primary human endothelial cells (HUVEC); actives raise or lower the signal. Put shortly: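 MCP-1 was measured by ELISA 24 h after dosing in primary HUVEC 3C cultures and fitted in both directions relative to DMSO; cytotoxicity was checked by SRB total-protein staining in parallel wells.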

Read-out in assay [9]: Monocyte Chemoattractant Protein-1 (MCP1), CCL2 (gene 6347)
As to the kind of experiment: BSK_4H_MCP1: BioMAP Diversity Plus: 4H Assay for Monocyte Chemoattractant Protein-1 (MCP1) Biomarker Activity (AID 2283018). To be noted: primary human endothelial cells (HUVEC); actives raise or lower the signal. A digest of the protocol: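 Human umbilical vein endothelial cells (4H system) exposed to chemicals for 24 h in 96-well format. MCP-1 measured by ELISA; bidirectional fitting against DMSO, with SRB total-protein staining in parallel cultures for cytotoxicity.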

Read-out in assay [10]: Interleukin-8 (IL8), CXCL8 (gene 3576)
The assay is described as follows: BSK_3C_IL8: BioMAP Diversity Plus: 3C Assay for Interleukin-8 (IL8) Biomarker Activity (AID 2283020). To be noted: primary human endothelial cells (HUVEC); actives raise or lower the signal. Put shortly:
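Primary human umbilical vein endothelial cells were dosed for 24 h. IL-8 was quantified by ELISA and fitted bidirectionally against DMSO. Cytotoxicity was assessed in parallel cultures by SRB staining at 560 nm.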

Read-out in assay [11]: Monokine induced gamma interferon (MIG), CXCL9 (gene 4283)
As to the kind of experiment: BSK_3C_MIG: BioMAP Diversity Plus: 3C Assay for Monokine induced gamma interferon (MIG) Biomarker Activity (AID 2283021).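 As to AC50: MIG protein level measured by immunoassay in the treated endothelial cultures.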 The note with it: primary human endothelial cells (HUVEC); actives raise or lower the signal. Put shortly:
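HUVEC primary endothelial cultures dosed with chemical; MIG quantified by ELISA at 24 h. Data fitted bidirectionally against DMSO control, with parallel SRB total-protein staining for cytotoxicity.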

Assay [12] is described as follows: BSK_3C_SRB: Viability Assessment in the BioMAP Diversity Plus: 3C Assay (AID 2283023).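 Also: fitted both ways against DMSO so a hit may be signal rise or drop.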 To be noted: primary human endothelial cells (HUVEC). A digest of the protocol:
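Cytotoxicity readout in parallel HUVEC 3C cultures: after 24 h compound exposure, cells fixed with 10% TCA, stained with 0.1% SRB and read at 560 nm. Gain or loss relative to DMSO fitted.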

Assay [13] can be described thus: BSK_4H_SRB: Viability Assessment in the BioMAP Diversity Plus: 4H Assay (AID 2283027).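 Also: cells exposed to compound for 24 h before staining.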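 As to AC50: curves fitted both ways versus DMSO so AC50 may be loss or gain.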 The note with it: primary human endothelial cells (HUVEC). A digest of the protocol:
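Absorbance at 560 nm of SRB-stained total protein served as the viability read-out in confluent primary human umbilical vein endothelium 24 h after chemical treatment. Curves were fitted bidirectionally against DMSO as negative control.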

Assay [14] is described as follows: BSK_BE3C_SRB: Viability Assessment in the BioMAP Diversity Plus: BE3C Assay (AID 2283028). To be noted: primary human bronchial epithelial cells. Put shortly: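 Cytotoxicity read-out: SRB (0.1%) staining of TCA-fixed (10%) human lung bronchial epithelial cells, absorbance 560 nm, 24 h post-dosing. Curves fitted both directions relative to DMSO.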
Read-out in assay [15]: Thrombomodulin, THBD (gene 7056)
The assay is described as follows: BSK_3C_Thrombomodulin: BioMAP Diversity Plus: 3C Assay for Thrombomodulin Biomarker Activity (AID 2283029). The note with it: primary human endothelial cells (HUVEC); actives raise or lower the signal. A digest of the protocol:
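Human umbilical vein endothelial cells were exposed to chemicals for 24 h; cell-surface thrombomodulin quantified by ELISA, with bidirectional fitting against DMSO baseline.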

Read-out in assay [16]: Monokine induced gamma interferon (MIG), CXCL9 (gene 4283)
The assay is described as follows: BSK_hDFCGF_MIG: BioMAP Diversity Plus: hDFCGF Assay for Monokine induced gamma interferon (MIG) Biomarker Activity (AID 2283063). To be noted: primary human foreskin fibroblasts; actives raise or lower the signal. A digest of the protocol:
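Human primary foreskin fibroblasts in the hDFCGF system, exposed to test chemical for 24 h; MIG measured by ELISA. Bidirectional curve fitting against DMSO negative control as activity baseline.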

Read-out in assay [17]: Matrix Metallopeptidase 1 (MMP1), MMP1 (gene 4312)
As to the kind of experiment: BSK_hDFCGF_MMP1: BioMAP Diversity Plus: hDFCGF Assay for Matrix Metallopeptidase 1 (MMP1) Biomarker Activity (AID 2283064). The note with it: primary human foreskin fibroblasts; actives raise or lower the signal. A digest of the protocol: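 hDFCGF primary fibroblasts (human foreskin); chemical added; 24 h; MMP1 by ELISA; bidirectional fit vs DMSO.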

Read-out in assay [18]: E-selectin (Homo sapiens) (UniProt P16581)
As to the kind of experiment: BSK_SAg_Eselectin: BioMAP Diversity Plus: SAg Assay for Eselectin Biomarker Activity (AID 2283091). The note with it: primary human HUVEC with PBMC; actives raise or lower the signal. A digest of the protocol:
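Cell-surface E-selectin is read by ELISA at 24 h in the SAg co-culture of HUVEC and PBMC. Curves are fitted in both directions relative to DMSO. Parallel SRB total-protein staining tracks overt toxicity.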

Assay [19] in a line: BSK_SAg_PBMCCytotoxicity: PBMC Cytotoxicity Assessment in the BioMAP Diversity Plus: SAg Assay (AID 2283093).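 Also: PBMC viability measured as Alamar Blue reduction fluorescence at 546/580 nm; fitted both ways against DMSO so a hit may be loss or gain of signal.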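 As to AC50: PBMC superantigen activated with SEB plus TSST-1 one hour after compound addition.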 To be noted: primary human HUVEC with PBMC. Put shortly: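 Compound added to 75,000 PBMC/well for 1 h; SEB and TSST-1 then added at 20 ng/mL final each; 90 h incubation; Alamar Blue 6 h; read 546/580 nm ex/em. Activity fitted bidirectionally relative to DMSO baseline.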

Read-out in assay [20]: Interleukin-8 (IL8), CXCL8 (gene 3576)
The assay is described as follows: BSK_SAg_IL8: BioMAP Diversity Plus: SAg Assay for Interleukin-8 (IL8) Biomarker Activity (AID 2283094). The note with it: primary human HUVEC with PBMC; actives raise or lower the signal. A digest of the protocol:
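Human umbilical vein endothelial cells co-cultured with PBMC, stimulated with superantigen; IL-8 measured by ELISA 24 h after chemical dosing. Bidirectional fitting versus DMSO; SRB staining in parallel cultures tracks cytotoxicity.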

E-selectin (Homo sapiens), sequence (P16581 whole entry, looked up): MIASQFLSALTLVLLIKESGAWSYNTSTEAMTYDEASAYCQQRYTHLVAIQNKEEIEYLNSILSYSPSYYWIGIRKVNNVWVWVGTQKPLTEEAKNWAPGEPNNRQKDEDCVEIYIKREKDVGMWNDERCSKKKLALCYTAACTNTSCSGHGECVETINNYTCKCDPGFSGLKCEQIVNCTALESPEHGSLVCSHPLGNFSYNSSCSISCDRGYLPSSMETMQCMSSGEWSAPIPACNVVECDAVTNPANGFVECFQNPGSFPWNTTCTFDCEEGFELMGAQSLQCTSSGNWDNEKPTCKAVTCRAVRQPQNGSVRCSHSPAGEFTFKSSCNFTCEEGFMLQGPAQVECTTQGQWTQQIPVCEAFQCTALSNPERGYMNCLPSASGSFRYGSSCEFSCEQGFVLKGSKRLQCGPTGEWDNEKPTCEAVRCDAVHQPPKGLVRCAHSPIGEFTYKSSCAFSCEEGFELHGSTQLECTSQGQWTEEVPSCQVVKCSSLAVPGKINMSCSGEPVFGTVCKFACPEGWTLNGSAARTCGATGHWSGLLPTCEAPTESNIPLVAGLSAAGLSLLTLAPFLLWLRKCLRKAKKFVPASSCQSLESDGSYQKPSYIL

On to `CN(C)c1ccc(C(c2ccccc2)c2ccc(N(C)C)cc2)cc1`, for which the AC50 in [1] is 2 µM (active); in assay [3], 20 µM (active); in assay [4], 8.42 µM (active); in [6] it was 3.29 µM (active); in [7], 5.43 µM (active); in assay [8] it was 11.9 µM (active). In addition, the AC50 in [9] was 4.5 µM (active); in assay [10], 5.43 µM (active); in assay [12], 9.62 µM (active); in [13] it was 4.33 µM (active); in assay [18], 11.3 µM (active); in [20] it was 8.09 µM (active). Also, the outcome in assay [2], in assay [5], in assay [11], in assay [14], in assay [15] and in assay [16] was inactive. For the same compound, the outcome in assay [17] and in assay [19] was inactive.

For `Cc1cccnc1`, the result in [1], in assay [2], in assay [3], in [4], in [5] and in [6] was inactive. For the same compound, the outcome in assay [7], in assay [8], in [9], in assay [10], in assay [11] and in assay [12] was inactive. Also, the result in assay [13], in assay [14], in assay [15], in assay [16], in assay [17] and in [18] was inactive. The outcome in assay [19] and in assay [20] was inactive.

As for `Cc1cc(-n2nc3ccc(Cl)cc3n2)c(O)c(C(C)(C)C)c1`, the result in assay [1], in assay [2], in assay [3], in [4], in assay [5] and in assay [6] was inactive. Further, the result in assay [7], in assay [8], in [9], in assay [10], in [11] and in assay [13] was inactive. The outcome in [14], in [15], in assay [16], in assay [17], in assay [18] and in assay [19] was inactive. The outcome in assay [20] was inactive. In assay [12], the AC50 is 0.342 µM (active).

On to `CCCCCCCCCCC1CO1` (stereo not given), for which the AC50 in [1] was 30.8 µM (active); in assay [2], 33.7 µM (active); in assay [3], 34.8 µM (active); in assay [4], 36.9 µM (active); in [5], 36.2 µM (active); in [6] it was 34.8 µM (active). Also, the AC50 was 31.5 µM (active) in [7]; 31 µM (active) in assay [8]; 33.8 µM (active) in [9]; 32.8 µM (active) in assay [10]; 34.4 µM (active) in [11]; 35.2 µM (active) in [12]. The AC50 is 30 µM (active) in assay [13]; 30.3 µM (active) in [16]; 20 µM (active) in [17]; 20 µM (active) in assay [18]; 29.5 µM (active) in assay [19]. In addition, the result in assay [14], in assay [15] and in [20] was inactive.
